{
  "source": "PubChem BioAssay (NCATS)",
  "note": "Inconclusive results are not listed. Entries that show only a call come without a potency. Calls of active or inactive are those of the source. Calls follow the shape of the dose curve; as a rule, active = well fitted inhibition curve with a large enough effect; inconclusive = small, poorly fitted or top-dose-only effect; inactive = flat fitted curve, though single readings scatter.",
  "data": [
    {"system": "CP291", "test": "qHTS profiling for inhibitors of Plasmodium falciparum proliferation (AID 504749); also: nearly all actives have a fitted effect of over 60% in size", "conditions": "P. falciparum in erythrocytes, SYBR Green DNA, 72 h; series mostly up to 28.7 µM", "how_it_was_run": "(§1)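 Infected RBCs, 0.3% parasitemia/2.5% Hct final; cpd 72 h, 37 C, 5% CO2; lysis buffer with saponin/triton/SYBR Green I, o/n RT dark; FI 485/535; norm. to artemisinin (0.29 uM) and DMSO.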", "values": [
      {"smiles": "CCCOC(=O)c1ccccc1O", "Potency": "inactive"},
      {"smiles": "COc1cc2c(cc1OC)[C@@H](Cc1cc(OC)c(OC)c(OC)c1)[N+](C)(CCCOC(=O)CC/C=C/CCC(=O)OCCC[N+]1(C)CCc3cc(OC)c(OC)cc3[C@H]1Cc1cc(OC)c(OC)c(OC)c1)CC2", "note": "(stereo partly drawn)", "Potency": "inactive"},
      {"smiles": "OC[C@H]1O[C@@](CO)(O[C@H]2O[C@H](CO)[C@@H](O)[C@H](O)[C@H]2O)[C@@H](O)[C@@H]1O", "Potency": "inactive"},
      {"smiles": "CCC(Cc1c(I)cc(I)c(O)c1I)C(=O)O", "note": "(stereo not drawn)", "Potency": "inactive"},
      {"smiles": "Nc1ncnc2c1ncn2CCOCP(=O)(O)O", "Potency": "inactive"},
      {"smiles": "O=C(O)CCC/C=C\\C[C@@H]1[C@@H](/C=C/[C@@H](O)COc2cccc(Cl)c2)[C@H](O)C[C@@H]1O", "Potency": "inactive"},
      {"smiles": "N=C(N)n1cccn1", "Potency": "inactive"},
      {"smiles": "CCSc1ccc2c(c1)N(CCCN1CCN(C)CC1)c1ccccc1S2", "Potency": "inactive"},
      {"smiles": "CC(C)c1nc(N(C)S(C)(=O)=O)nc(-c2ccc(F)cc2)c1/C=C/C(O)CC(O)CC(=O)O", "note": "(stereo not drawn)", "Potency": "inactive"},
      {"smiles": "CCOC(C)OCC", "Potency": "inactive"},
      {"smiles": "NCCN", "Potency": "inactive"},
      {"smiles": "CC(CC=O)CCCC(C)(C)O", "note": "(stereo not drawn)", "Potency": "inactive"},
      {"smiles": "CC(C)(COP(=O)(O)OP(=O)(O)OC[C@H]1O[C@@H](n2cnc3c(N)ncnc32)[C@H](O)[C@@H]1OP(=O)(O)O)C(O)C(=O)NCCC(=O)NCCS", "note": "(stereo partly drawn)", "Potency": "inactive"},
      {"smiles": "O=C1c2ccccc2CN2C(=O)c3ccccc3CN12", "Potency": "inactive"},
      {"smiles": "O=C1c2ccccc2C(=O)C1c1ccc(F)cc1", "Potency": "inactive"},
      {"smiles": "CNC(=O)C[C@@H](N)C(=O)N[C@@H](C(=O)N[C@@H]1C(=O)N2[C@@H]1SC(C)(C)[C@@H]2C(=O)O)c1ccc(O)cc1", "Potency": "inactive"},
      {"smiles": "CCCCCc1ccc(C)cc1O", "Potency": "inactive"},
      {"smiles": "C=CC(C)(O)CC/C=C(\\C)CCC=C(C)C", "note": "(stereo not drawn)", "Potency": "inactive"},
      {"smiles": "Cc1ccc(S(=O)(=O)NCl)cc1", "Potency": "inactive"},
      {"smiles": "CN1c2c(nc(N)[nH]c2=O)NCC1CNc1ccc(C(=O)NC(CCC(=O)O)C(=O)O)cc1", "note": "(stereo not drawn)", "Potency": "inactive"},
      {"smiles": "NC(=O)[C@@H]1CCCN1C(=O)[C@H](Cc1cnc[nH]1)NC(=O)[C@@H]1CCC(=O)N1", "Potency": "inactive"},
      {"smiles": "CN(C)CCOc1ccc(/C(=C(/CCCl)c2ccccc2)c2ccccc2)cc1", "Potency": "inactive"},
      {"smiles": "CC1(O)CCC(C(C)(C)O)CC1", "note": "(stereo not drawn)", "Potency": "inactive"},
      {"smiles": "COc1ccccc1N1CCN(CCCC(=O)c2ccc(F)cc2)CC1", "Potency": "inactive"},
      {"smiles": "CC(C)[C@@H](N)C(=O)O", "Potency": "inactive"},
      {"smiles": "CN(C)c1ccc(C(=C2C=CC(=[N+](C)C)C=C2)c2c(O)c(S(=O)(=O)[O-])cc3cc(S(=O)(=O)O)ccc23)cc1", "Potency": "inactive"},
      {"smiles": "COc1cc(S(C)=O)ccc1-c1nc2ncccc2[nH]1", "note": "(stereo not drawn)", "Potency": "inactive"},
      {"smiles": "Oc1cc(O)cc(O)c1", "Potency": "inactive"},
      {"smiles": "N[C@H](CC(=O)O)C(=O)O", "Potency": "inactive"},
      {"smiles": "C/C=C/C=C/C(=O)O", "Potency": "inactive"},
      {"smiles": "C=C(C)C1CC=C(C)CC1", "note": "(stereo not drawn)", "Potency": "inactive"},
      {"smiles": "Nc1ncnc2c1ncn2[C@H]1CC[C@@H](CO)O1", "Potency": "inactive"},
      {"smiles": "NCC[C@H](O)C(=O)N[C@@H]1C[C@H](N)[C@@H](O[C@H]2O[C@H](CN)CC[C@H]2N)[C@H](O)[C@H]1O[C@H]1O[C@H](CO)[C@@H](O)[C@H](N)[C@H]1O", "Potency": "inactive"},
      {"smiles": "[O]=[Bi][O]C(=O)[O][Bi]=[O]", "Potency": "inactive"},
      {"smiles": "Cc1c(Cl)cccc1Nc1ncccc1C(=O)O", "Potency": "inactive"},
      {"smiles": "CC1(C)S[C@@H]2[C@H](NC(=O)C3(N)CCCCC3)C(=O)N2[C@H]1C(=O)O", "Potency": "inactive"},
      {"smiles": "CCCCCCCCCCCC(=O)OCC(O)CO", "note": "(stereo not drawn)", "Potency": "inactive"},
      {"smiles": "COc1ccc(C(=O)c2ccc(C)cc2)c(O)c1", "Potency": "inactive"},
      {"smiles": "O=C1NCCN1c1ncc([N+](=O)[O-])s1", "Potency": "inactive"}
    ]},
    {"system": "CP297", "test": "qHTS profiling for inhibitors of Plasmodium falciparum proliferation (AID 504749); also: nearly all actives have a fitted effect of over 60% in size", "conditions": "P. falciparum in erythrocytes, SYBR Green DNA, 72 h; series mostly up to 28.7 µM", "how_it_was_run": "as §1", "values": [
      {"smiles": "CCCOC(=O)c1ccccc1O", "Potency": "inactive"},
      {"smiles": "COc1cc2c(cc1OC)[C@@H](Cc1cc(OC)c(OC)c(OC)c1)[N+](C)(CCCOC(=O)CC/C=C/CCC(=O)OCCC[N+]1(C)CCc3cc(OC)c(OC)cc3[C@H]1Cc1cc(OC)c(OC)c(OC)c1)CC2", "note": "(stereo partly drawn)", "Potency": "inactive"},
      {"smiles": "OC[C@H]1O[C@@](CO)(O[C@H]2O[C@H](CO)[C@@H](O)[C@H](O)[C@H]2O)[C@@H](O)[C@@H]1O", "Potency": "inactive"},
      {"smiles": "CCC(Cc1c(I)cc(I)c(O)c1I)C(=O)O", "note": "(stereo not drawn)", "Potency": "inactive"},
      {"smiles": "Nc1ncnc2c1ncn2CCOCP(=O)(O)O", "Potency": "inactive"},
      {"smiles": "O=C(O)CCC/C=C\\C[C@@H]1[C@@H](/C=C/[C@@H](O)COc2cccc(Cl)c2)[C@H](O)C[C@@H]1O", "Potency": "inactive"},
      {"smiles": "N=C(N)n1cccn1", "Potency": "inactive"},
      {"smiles": "CCSc1ccc2c(c1)N(CCCN1CCN(C)CC1)c1ccccc1S2", "Potency": "inactive"},
      {"smiles": "CC(C)c1nc(N(C)S(C)(=O)=O)nc(-c2ccc(F)cc2)c1/C=C/C(O)CC(O)CC(=O)O", "note": "(stereo not drawn)", "Potency": "inactive"},
      {"smiles": "CCOC(C)OCC", "Potency": "inactive"},
      {"smiles": "NCCN", "Potency": "inactive"},
      {"smiles": "CC(CC=O)CCCC(C)(C)O", "note": "(stereo not drawn)", "Potency": "inactive"},
      {"smiles": "CC(C)(COP(=O)(O)OP(=O)(O)OC[C@H]1O[C@@H](n2cnc3c(N)ncnc32)[C@H](O)[C@@H]1OP(=O)(O)O)C(O)C(=O)NCCC(=O)NCCS", "note": "(stereo partly drawn)", "Potency": "inactive"},
      {"smiles": "O=C1c2ccccc2CN2C(=O)c3ccccc3CN12", "Potency": "inactive"},
      {"smiles": "O=C1c2ccccc2C(=O)C1c1ccc(F)cc1", "Potency": "inactive"},
      {"smiles": "CNC(=O)C[C@@H](N)C(=O)N[C@@H](C(=O)N[C@@H]1C(=O)N2[C@@H]1SC(C)(C)[C@@H]2C(=O)O)c1ccc(O)cc1", "Potency": "inactive"},
      {"smiles": "CCCCCc1ccc(C)cc1O", "Potency": "inactive"},
      {"smiles": "C=CC(C)(O)CC/C=C(\\C)CCC=C(C)C", "note": "(stereo not drawn)", "Potency": "inactive"},
      {"smiles": "Cc1ccc(S(=O)(=O)NCl)cc1", "Potency": "inactive"},
      {"smiles": "CN1c2c(nc(N)[nH]c2=O)NCC1CNc1ccc(C(=O)NC(CCC(=O)O)C(=O)O)cc1", "note": "(stereo not drawn)", "Potency": "inactive"},
      {"smiles": "NC(=O)[C@@H]1CCCN1C(=O)[C@H](Cc1cnc[nH]1)NC(=O)[C@@H]1CCC(=O)N1", "Potency": "inactive"},
      {"smiles": "CN(C)CCOc1ccc(/C(=C(/CCCl)c2ccccc2)c2ccccc2)cc1", "Potency": "inactive"},
      {"smiles": "CC1(O)CCC(C(C)(C)O)CC1", "note": "(stereo not drawn)", "Potency": "inactive"},
      {"smiles": "COc1ccccc1N1CCN(CCCC(=O)c2ccc(F)cc2)CC1", "Potency": "inactive"},
      {"smiles": "CC(C)[C@@H](N)C(=O)O", "Potency": "inactive"},
      {"smiles": "CN(C)c1ccc(C(=C2C=CC(=[N+](C)C)C=C2)c2c(O)c(S(=O)(=O)[O-])cc3cc(S(=O)(=O)O)ccc23)cc1", "Potency": "inactive"},
      {"smiles": "COc1cc(S(C)=O)ccc1-c1nc2ncccc2[nH]1", "note": "(stereo not drawn)", "Potency": "inactive"},
      {"smiles": "Oc1cc(O)cc(O)c1", "Potency": "inactive"},
      {"smiles": "N[C@H](CC(=O)O)C(=O)O", "Potency": "inactive"},
      {"smiles": "C/C=C/C=C/C(=O)O", "Potency": "inactive"},
      {"smiles": "C=C(C)C1CC=C(C)CC1", "note": "(stereo not drawn)", "Potency": "inactive"},
      {"smiles": "Nc1ncnc2c1ncn2[C@H]1CC[C@@H](CO)O1", "Potency": "inactive"},
      {"smiles": "NCC[C@H](O)C(=O)N[C@@H]1C[C@H](N)[C@@H](O[C@H]2O[C@H](CN)CC[C@H]2N)[C@H](O)[C@H]1O[C@H]1O[C@H](CO)[C@@H](O)[C@H](N)[C@H]1O", "Potency": "inactive"},
      {"smiles": "[O]=[Bi][O]C(=O)[O][Bi]=[O]", "Potency": "inactive"},
      {"smiles": "Cc1c(Cl)cccc1Nc1ncccc1C(=O)O", "Potency": "inactive"},
      {"smiles": "CC1(C)S[C@@H]2[C@H](NC(=O)C3(N)CCCCC3)C(=O)N2[C@H]1C(=O)O", "Potency": "inactive"},
      {"smiles": "CCCCCCCCCCCC(=O)OCC(O)CO", "note": "(stereo not drawn)", "Potency": "inactive"},
      {"smiles": "COc1ccc(C(=O)c2ccc(C)cc2)c(O)c1", "Potency": "inactive"},
      {"smiles": "O=C1NCCN1c1ncc([N+](=O)[O-])s1", "Potency": "inactive"}
    ]}
  ]
}
